# Legend:
# Experiment in all cases: PBM binding z-score (relative to random genomic background probes); higher = stronger binding; sequences stand for … in GC…GCGATTGACAGCGTAGAATGAAGG
# [1] = system: FXR:RXRa (NR concentration 270 nM, RXRa partner concentration 90 nM)
# Outline: (§1)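 Each nuclear receptor dimer, without ligand, was incubated for 1 h on custom Agilent 4×180K protein-binding microarrays. Binding was detected with antibodies against each partner (one per run), and scanned fluorescence was regression-normalized. The binding z-scores are referenced to random human genomic background probes.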
# [2] = system: LXRa:RXRa (NR concentration 270 nM, RXRa partner concentration 90 nM)
# Outline: as §1
# [3] = system: LXRa homodimer (NR concentration 270 nM)
# Outline: as §1
# [4] = system: LXRb:RXRa (NR concentration 270 nM, RXRa partner concentration 90 nM)
# Outline: as §1
# [5] = system: LXRb homodimer (NR concentration 270 nM)
# Outline: as §1
# [6] = system: PPARa:RXRa (NR concentration 270 nM, RXRa partner concentration 90 nM)
# Outline: as §1
# [7] = system: PPARg:RXRa (NR concentration 180 nM, RXRa partner concentration 90 nM)
# Outline: as §1
# [8] = system: PPARg:RXRa 270nM:90nM, anti-RXR (NR concentration 270 nM, RXRa partner concentration 90 nM)
# Outline: as §1
# [9] = system: PPARg:RXRa 30nM:10nM, anti-RXR (NR concentration 30 nM, RXRa partner concentration 10 nM)
# Outline: as §1
# [10] = system: PPARg:RXRa 90nM:30nM, anti-RXR (NR concentration 90 nM, RXRa partner concentration 30 nM)
# Outline: as §1
Sequence,PBM binding z-score [1],PBM binding z-score [2],PBM binding z-score [3],PBM binding z-score [4],PBM binding z-score [5],PBM binding z-score [6],PBM binding z-score [7],PBM binding z-score [8],PBM binding z-score [9],PBM binding z-score [10]
ATCTCTAGGTAACCAAGTCCAGTGAATGCCGAAC,0.284,0.199,-0.00888,0.0348,0.546,0.54,0.444,0.891,0.172,0.381
CAAACTAGGTCCCAGAGGTCAAAGTCCGTGCGTA,4.91,5.18,5.61,5.18,1.42,4.98,4.51,4.75,2.13,4.08
CCTGCTAGGCCAATGGTCAGCTAAAGCAGCTCGC,-0.614,-0.503,-0.698,-0.914,-0.839,-0.216,0.706,2.33,0.142,1.6
GCAGACAAGTGAAACGCAGGTAACTCAGGGTGGC,-0.375,-0.79,-0.665,-0.901,-1.26,-0.28,0.44,-0.661,-0.558,-0.468
CTCGAAAGGTCGGTTGAGGTGAGTATTCGGATAA,2.94,1.75,-0.326,1.32,-0.125,2.56,-0.124,1.15,0.0232,0.23
AAAATGAGGTTATACGTAGATCAGGGAAGAAAGT,2.34,2.36,0.225,1.87,0.19,3.52,2.69,2.4,1.33,1.9
TCATATATGTAATACAGGTGAAAGTCGGCATCTA,0.656,0.799,0.168,0.857,0.395,2.14,2.09,3.12,3.65,3.4
CCGACTGGGCCATCAGGTCATTGATATCAACGTT,1.52,1.05,0.75,1.38,-0.6,2.19,1.69,2.75,0.458,1.85
TAGCCTAGGTCATTGGGCCCGTATAGTACGCATC,4.15,3.59,0.962,2.9,0.67,3.84,2.27,2.57,0.517,1.74
ATACCAAGGTGATTGTGAGGTCGTTGATACTAAC,2.01,2.09,1.51,1.81,0.313,1.79,0.442,0.649,0.0726,0.48
CCTATTAGTTGACCATAAGGGCAACAGAAGCTCG,0.832,0.536,0.381,0.601,0.473,0.814,0.639,0.432,0.111,0.284
ATCTAAAGGTCGACGAGGTGAGTATACACCGTTT,4.77,4.07,0.832,3.04,0.727,4.38,3.31,3.51,1.21,2.67
CAAACTAGGACAAGGTCAAAGTCGGTTTGTGCCA,4.54,4.18,2.08,3.48,0.526,5.05,5.5,5.41,3.12,4.9
AGTCAAAGTTCATCTCGGTAACGTAAGATATGCT,6.81,6.1,5.38,3.79,1.92,4.76,6.02,6.19,3.18,5.22
ACTAGCAAGCCAAGTTTGGGTCACTCAAACAAAG,-0.12,-0.258,-0.55,0.443,-0.728,0.909,-0.253,0.132,-0.505,-0.56
CCTACTGGGCCACGAAAGGTCATTGAGTCAGTGA,3.83,5.32,5.25,4.4,0.561,4.87,5.06,5.06,2.55,4.22
ACTTACGGGGCAACGAGGTTATAGCACGCGTATA,0.934,0.688,-0.335,1.73,0.511,2.21,1.64,1.26,0.448,1.2
CCTAGTTGGTTAGGAGGTCACACACCGGATATGA,3.07,3.38,2.02,3.21,0.635,4.02,2.54,3.3,1.25,2.81
TCTTGTAGATCCGCAGGTTAAGAAAGCTGGCCAA,0.144,0.322,-0.25,0.303,-0.333,0.634,-0.592,1.34,2.55,1.87

Sequence,PBM binding z-score [1],PBM binding z-score [2],PBM binding z-score [3],PBM binding z-score [4],PBM binding z-score [5],PBM binding z-score [6],PBM binding z-score [7],PBM binding z-score [8],PBM binding z-score [9],PBM binding z-score [10]
CTCGAAAGGTCGTGCCCAGGTGAGTATACCAAAC,5.26,3.99,0.422,3.22,0.542,4.81,2.54,3.88,1.14,2.23
CCTCGAAGGACAGAAGGTCAGAGCTGTCCGCTTT,1.13,1.56,0.132,1.28,-0.573,1.83,0.0228,0.429,-0.598,0.107
TTACCATGGTGAGCTGAGGTCGTTGATCCAACTC,0.322,0.0093,-0.568,0.111,-1.05,0.702,-0.38,-0.0543,-0.214,-0.294
TCGAGTAGGTTTGGGGCATTCAGAATGGCGTCGA,-0.5,-0.529,-0.289,0.316,-0.295,0.0771,-0.558,0.475,0.701,0.598
ATATGTAGGTTAAGGGTCATTAAGGTTGGTTCGC,5.05,4.87,2.72,4.3,0.865,6.59,11.6,9.59,10.3,10.7
TCTGGTAGATCAGCAGGTTAAGAAAGCTGGCCAA,-0.0813,-0.0843,-0.0573,0.308,-1.12,0.507,-0.637,1.06,1.81,1.12
TCTTGTAGATCAAAGGTTAATAAAGCCGAAGCCT,1.43,1.96,0.26,2.03,0.175,4.63,7.9,7.38,7.95,8.32
AATACAGGGTCATCGTAGGCTAGAGTACGCACAG,7.1,6.2,2.25,4.59,1.4,6,6.55,5.9,2.52,4.76
ATATGTAGGTTAAGGGTCGTTCAGGTTGGTTCGC,2.74,2.85,1.23,2.85,0.845,6.01,10.9,9.42,10.4,11
TAGCCTAGGCCAGATCGGGCCAGTATACGCTATA,-0.616,-1.17,-0.865,-1.22,-1.15,-1.12,0.0311,-1.24,-0.873,-1.05
CCTAGTTGGTCAGGAGGTCAAACACCGGATATGA,4.57,4.4,3.59,4.03,1.06,4.55,3.32,3.96,1.67,3.26
TAGCCTAGGTCATTCTGGGGCCAGTATAGAAAGC,4.29,3.66,0.795,2.94,1.34,3.37,1.98,2.19,0.292,1.44
CCTTACGGGTCACGGACAGGTTATAGCATTTGGA,6.85,5.09,0.422,4.42,0.0189,6.01,6.38,6.56,3.37,5.44
CCGACTGGGGCAGAAAGGTTACCAGACCATCCGG,0.0987,0.481,-0.312,0.525,-1.23,2.1,1.47,2.61,0.619,2.04
TCTGCTAGGTCAACTATGGTCAGCTAATCTGCTA,4.09,3.35,0.302,2.35,0.258,3.65,2.72,3.29,2.15,2.81
GCTTGTAGATCAAGGTTAAGGAAGACTAAGCTAA,0.0551,0.428,-0.182,0.363,-0.628,1.68,1.05,2.33,0.604,1.48
GGTACAGGGTCAAGGCCAGAGTACGCGTATTGAT,6.7,3.85,0.0121,3.89,-0.206,5.92,5.62,5.68,2.38,4.07
ATCGAAAGGTCGAGGTGAGTGTAGAGAAAGGGAA,4.53,3.52,0.118,2.74,0.572,4.69,3.13,3.76,1.42,2.6
CCTACTGGGCCACGAAAGGTCATTGATTCAGTGA,3.58,5.34,4.9,4.15,0.552,4.58,4.57,5.08,2.53,4.4
